Test results reported in PubChem BioAssay (Tox21).
Records with an inconclusive call do not appear. Activity calls are given as the source filed them. Unless noted, calls follow the shape of the dose curve; as a rule, active = well fitted curve in the direction sought with a large enough effect in the repeat runs; inconclusive = weak or mixed curves; inactive = no such curve, though single readings can be large; an effect the other way counts as inactive or inconclusive.

Tests used:
[1] = qHTS assay to identify small molecule antagonists of the androgen receptor (AR) signaling pathway using the MDA cell line in the presence of 0.5 nM R1881 - cell viability counter screen (AID 1259242); also: nearly all actives have a fitted effect of over 45% in size
Summary of the method: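 qHTS format. MDA-kb2 (MMTV-luc, AR/GR responsive) + cpd + 0.5 nM R1881 final, 16 hr 37C/0% CO2 → CellTiter-Fluor 30 min → fluorescence intensity.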

[2] = qHTS assay to identify small molecule phospholipidosis (PLD) inducers (AID 1259344; active = well fitted curve in the direction sought with a large enough effect; an effect the other way counts as inactive or inconclusive)
Summary of the method: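 Read-out is LipidTOX Red fluorescence (ex 595/em 615) imaged in HepG2 cells after 24 h compound exposure at 37 C, with Hoechst nuclear counterstain (ex 352/em 461) allowing per-cell normalisation.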

[3] = qHTS assay to identify small molecule HDAC inhibitors (AID 1259364);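 also: wild-type HCT-116 cells with endogenous class I/II HDAC activity; top concentration of the series differs between compounds; nearly all actives have a fitted effect of over 45% in size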
Summary of the method: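 Quantitative high-throughput format: overnight-seeded HCT-116 cells got compounds for 2 hr at 37C; HDAC-Glo I/II reagent added, 30 min RT, luminescence measured.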

[4] = qHTS assay to identify small molecule HDAC inhibitors - cell viability counter screen (AID 1259365); also: series mostly up to about 92 µM; nearly all actives have a fitted effect of over 50% in size
Summary of the method: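 Wild-type HCT-116 cells, 1,500/well, cultured overnight, then compound-treated 2 h at 37 C. Viability measured as ATP luminescence with CellTiter-Glo after 30 min at room temperature.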

[5] = qHTS assay to identify small molecule agonists of the sonic hedgehog signaling (Shh) pathway - cell viability counter screen (AID 1259366); also: nearly all actives have a fitted effect of over 50% in size
Summary of the method: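 NIH/3T3-derived Gli1-Luc reporter cells, 2,000 per well, received compound after 4 h and were treated about 23 h at 37C. Viability measured in the same wells by CellTiter-Fluor fluorescence after 1 h.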

[6] = qHTS assay to identify small molecule antagonists of the sonic hedgehog signaling (Shh) pathway - cell viability counter screen (AID 1259367); also: nearly all actives have a fitted effect of over 55% in size
Summary of the method: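 Fluorescence read-out (CellTiter-Fluor, 1 hr at 37C) taken after 23 hr compound treatment of 3T3 Gli1-Luc cells stimulated with conditioned medium. Cells were seeded at 2,000 per well and pre-incubated 4 hr.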

[7] = qHTS assay to identify small molecule agonists of the sonic hedgehog signaling (Shh) pathway (AID 1259368; calls by dose curve;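 also: NIH/3T3-derived 3T3Gli1-Luc cells carrying a stable Gli1-driven firefly luciferase reporter; series mostly up to about 92 µM; nearly all actives have a fitted effect of over 15% in size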)
Summary of the method: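 Quantitative high-throughput format using a Gli1-driven firefly luciferase reporter line derived from NIH/3T3 cells. After a 24 hr compound treatment at 37 C and 5% CO2, luminescence reported Gli1 response element activity.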

[8] = qHTS assay to identify small molecule antagonists of the sonic hedgehog signaling (Shh) pathway (AID 1259369; calls by dose curve; also: nearly all actives have a fitted effect of over 45% in size)
Summary of the method: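 Stable Gli1-Luc reporter NIH/3T3 clone; quantitative HTS in stimulated mode with conditioned medium. Luminescence measured after 24hr compound treatment at 37 C.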

[9] = target: Estrogen receptor beta (Homo sapiens) (UniProt Q92731); assay: qHTS assay to identify small molecule agonists of the estrogen receptor beta (ER-beta) signaling pathway (AID 1259377; active = well fitted activation curve with a large enough effect in the signal ratio in the repeat runs, not every such curve was filed as active; the % refers to the signal ratio)
Chain of Estrogen receptor beta (Homo sapiens) (Q92731 whole entry, looked up): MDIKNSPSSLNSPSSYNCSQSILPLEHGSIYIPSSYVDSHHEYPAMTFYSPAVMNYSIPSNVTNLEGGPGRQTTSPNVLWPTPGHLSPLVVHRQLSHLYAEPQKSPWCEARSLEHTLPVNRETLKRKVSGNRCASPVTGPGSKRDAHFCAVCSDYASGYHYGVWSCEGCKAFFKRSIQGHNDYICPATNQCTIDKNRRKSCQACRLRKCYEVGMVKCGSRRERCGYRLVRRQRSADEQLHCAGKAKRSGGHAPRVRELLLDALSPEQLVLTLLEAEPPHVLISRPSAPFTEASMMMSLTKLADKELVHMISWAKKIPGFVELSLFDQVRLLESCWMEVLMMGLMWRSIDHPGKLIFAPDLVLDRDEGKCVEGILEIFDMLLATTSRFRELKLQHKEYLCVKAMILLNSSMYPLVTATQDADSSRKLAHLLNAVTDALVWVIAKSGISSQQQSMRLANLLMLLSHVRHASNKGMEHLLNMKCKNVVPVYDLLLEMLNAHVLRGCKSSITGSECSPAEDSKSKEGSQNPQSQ
Summary of the method: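 ER-beta-UAS-bla HEK293T cells in medium with 2% charcoal-stripped FBS were exposed to compounds for 16 h at 37C. Beta-lactamase reporter activity was read as fluorescence after 2 h with LiveBLAzer B/G FRET substrate at room temperature.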

[10] = target: Estrogen receptor beta (Homo sapiens) (UniProt Q92731); assay: qHTS assay to identify small molecule antagonists of the estrogen receptor beta (ER-beta) signaling pathway (AID 1259378; active = well fitted inhibition curve with a large enough effect in the signal ratio in the repeat runs, not every such curve was filed as active; the % refers to the signal ratio)
Summary of the method: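 ER-beta-UAS-bla HEK293T cells in 2% charcoal-stripped FBS medium treated with compound plus 1nM final 17-beta-estradiol for 16 hr at 37C. Beta-lactamase reporter read by FRET substrate fluorescence after 2 hours at room temperature.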

[11] = qHTS assay to identify small molecule agonists of the androgen receptor (AR) signaling pathway in the presence of an antagonist - cell viability counter screen (AID 1259379);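 also: MDA-kb2 human breast cancer cells carrying an MMTV luciferase reporter; series mostly up to about 92 µM; nearly all actives have a fitted effect of over 25% in size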
Summary of the method: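 Nilutamide-containing (3.0uM final) MDA-kb2 cultures, 3,000 cells/well, were treated with compounds across 15 concentrations. After 16 hr at 37C with no CO2, cell viability was determined by CellTiter-Fluor fluorescence in the luciferase assay wells.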

[12] = qHTS assay to identify small molecule agonists of the estrogen receptor beta (ER-beta) signaling pathway - cell viability counter screen (AID 1259380); also: nearly all actives have a fitted effect of over 30% in size
Summary of the method: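 Steps: plate ER-beta-UAS-bla HEK293T cells, rest 6 hr; add compounds in DMSO; incubate 16 hr at 37C, 5% CO2; add FRET substrate 2 hr; add CellTiter-Glo, wait 30 min at room temperature; read luminescence.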

[13] = qHTS assay to identify small molecule antagonists of the estrogen receptor beta (ER-beta) signaling pathway - cell viability counter screen (AID 1259382); also: series mostly up to about 92 µM; nearly all actives have a fitted effect of over 55% in size
Summary of the method: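 Viability is scored by CellTiter-Glo luminescence (30 min, room temperature) in ER-beta-UAS-bla HEK293T wells already read for reporter fluorescence. Compound exposure lasts 16 hr at 37C alongside 1nM 17-beta-estradiol in charcoal-stripped serum medium.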

[14] = qHTS assay to identify small molecule agonists or antagonists of the thyroid stimulating hormone receptor (TSHR) signaling pathway - wild type cell line counter screen (AID 1259384; calls by dose curve)
Summary of the method: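 Wild-type Hek293 cells, 800/well, 18 h at 37C, then compound with Ro20-1724 for 30 min RT. cAMP by HTRF (cAMP-d2/anti-cAMP cryptate), 1 h RT, fluorescence read. 15 concentrations, triplicates.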

[15] = target: Thyrotropin receptor (Homo sapiens) (UniProt P16473); assay: qHTS assay to identify small molecule antagonists of the thyroid stimulating hormone receptor (TSHR) signaling pathway (AID 1259385; calls by dose curve; also: nearly all actives have a fitted effect of over 20% in size)
Chain of Thyrotropin receptor (Homo sapiens) (P16473 whole entry, looked up): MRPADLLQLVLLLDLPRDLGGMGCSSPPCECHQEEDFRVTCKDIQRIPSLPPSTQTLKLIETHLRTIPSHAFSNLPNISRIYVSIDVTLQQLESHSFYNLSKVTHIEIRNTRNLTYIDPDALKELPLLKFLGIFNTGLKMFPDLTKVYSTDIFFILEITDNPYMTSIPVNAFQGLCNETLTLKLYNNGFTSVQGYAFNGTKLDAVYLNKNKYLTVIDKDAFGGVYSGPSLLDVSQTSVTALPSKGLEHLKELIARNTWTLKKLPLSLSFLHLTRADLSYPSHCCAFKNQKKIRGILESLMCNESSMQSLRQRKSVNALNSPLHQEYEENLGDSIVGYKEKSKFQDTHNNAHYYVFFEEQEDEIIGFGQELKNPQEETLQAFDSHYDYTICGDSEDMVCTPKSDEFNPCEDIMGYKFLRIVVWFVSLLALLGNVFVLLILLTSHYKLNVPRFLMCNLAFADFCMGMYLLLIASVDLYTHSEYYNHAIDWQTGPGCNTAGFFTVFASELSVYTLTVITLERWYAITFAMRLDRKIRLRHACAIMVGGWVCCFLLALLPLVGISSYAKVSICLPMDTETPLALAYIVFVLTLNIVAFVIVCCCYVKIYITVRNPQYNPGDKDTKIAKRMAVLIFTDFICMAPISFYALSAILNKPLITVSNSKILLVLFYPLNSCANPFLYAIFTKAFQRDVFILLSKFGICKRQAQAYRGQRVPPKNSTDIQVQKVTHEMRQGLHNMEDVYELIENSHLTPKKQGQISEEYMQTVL
Summary of the method: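 TSHR-HEK293 cells (800/well) plated 18 h, then compounds with Ro20-1724 and TSH at 1.5 ng/mL final, 30 min at room temperature. cAMP quantified by HTRF (cAMP-d2/anti-cAMP-cryptate, 1 h); 15 concentrations in triplicate.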

[16] = qHTS assay to identify small molecule agonists of the estrogen receptor alpha (ER-alpha) signaling pathway in the presence of an antagonist - cell viability counter screen (AID 1259386);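 also: series mostly up to about 92 µM; cells exposed to compounds for 22 h at 37 °C before the viability read; nearly all actives have a fitted effect of over 30% in size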
Summary of the method: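 In this counter screen, compound effects on VM7Luc4E2 viability were tested in the presence of the antagonist ICI-182,780 at 10.0nM final. Compounds were dosed at 15 concentrations, exposure lasted 22hr, and the CellTiter-Fluor signal was read.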

[17] = target: Estrogen receptor (Homo sapiens) (UniProt P03372); assay: qHTS assay to identify small molecule antagonists of the estrogen receptor alpha (ER-alpha) signaling pathway using the BG1 cell line in the presence of 0.1 nM 17-beta-estradiol (AID 1259244); also: nearly all actives have a fitted effect of over 50% in size
Chain of Estrogen receptor (Homo sapiens) (P03372 whole entry, looked up): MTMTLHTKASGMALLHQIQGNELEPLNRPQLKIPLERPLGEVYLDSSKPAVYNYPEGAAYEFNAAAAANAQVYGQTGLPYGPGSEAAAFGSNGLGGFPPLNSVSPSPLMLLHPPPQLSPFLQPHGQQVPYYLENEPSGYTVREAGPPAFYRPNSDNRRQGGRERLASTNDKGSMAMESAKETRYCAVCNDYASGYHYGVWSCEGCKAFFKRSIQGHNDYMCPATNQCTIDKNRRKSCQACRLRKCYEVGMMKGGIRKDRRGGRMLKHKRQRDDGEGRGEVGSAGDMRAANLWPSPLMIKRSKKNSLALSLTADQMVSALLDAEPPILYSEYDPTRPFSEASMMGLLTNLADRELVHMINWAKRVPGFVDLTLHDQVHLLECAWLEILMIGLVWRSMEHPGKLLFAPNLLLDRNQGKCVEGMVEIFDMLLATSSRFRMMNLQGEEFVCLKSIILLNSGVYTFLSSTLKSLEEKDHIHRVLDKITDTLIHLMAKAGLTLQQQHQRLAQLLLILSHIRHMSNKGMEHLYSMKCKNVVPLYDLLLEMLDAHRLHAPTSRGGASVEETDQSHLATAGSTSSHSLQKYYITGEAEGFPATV
Summary of the method: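 Reporter is a stably transfected luciferase under four estrogen responsive elements in VM7Luc4E2 cells expressing native full-length ER-alpha; inhibition of 0.1 nM (final) 17beta-estradiol-driven signal over 22 h is read by luminescence.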

[18] = target: Estrogen receptor (Homo sapiens) (UniProt P03372); assay: qHTS assay to identify small molecule agonists of the estrogen receptor alpha (ER-alpha) signaling pathway in the presence of an antagonist (AID 1259383; calls by dose curve; also: top concentration of the series differs between compounds; nearly all actives have a fitted effect of over 15% in size)
Summary of the method: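 Readout was ERE-driven luciferase luminescence in VM7Luc4E2 cells, which express full-length ER-alpha endogenously. Compounds were tested at 15 concentrations for 22hr alongside 10.0nM ICI-182,780 (final concentration).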

Measured: Potency

NC1=NC(=O)C(c2ccccc2)O1 (stereo not given)
not listed: [17] | [18]
inactive: all other assays above

CN(C)CCc1ccc(O)cc1
not listed: [9] | [10] | [15] | [17] | [18]
inactive: all other assays above

O=[N+]([O-])c1ccc(CBr)cc1
not listed: [2] | [3] | [9] | [10]
inactive: all other assays above

O=C(Cc1ccccc1)OCc1ccccc1
not listed: [2] | [3] | [9] | [12]
inactive: all other assays above

CN1CCN(C(=O)O[C@H]2c3nccnc3C(=O)N2c2ccc(Cl)cn2)CC1
not listed: [17] | [18]
inactive: all other assays above

C[C@]12CC[C@H]3[C@@H](CC=C4C[C@@H](O)CC[C@@]43C)[C@@H]1CC[C@@H]2O
not listed: [3] | [12] | [14] | [15] | [17] | [18]
inactive: all other assays above

CSc1ccc(C(=O)C(C)(C)N2CCOCC2)cc1
not listed: [2] | [10] | [14] | [15] | [17] | [18]
inactive: all other assays above

CCN(CC)CCOC(=O)C(C)(c1ccccc1)c1ccccc1
not listed: [2] | [10] | [16] | [17] | [18]
inactive: all other assays above
